Source: PubChem BioAssay
The source made the active and inactive calls.

Experiments:
Albumin (Bos taurus) = Albumin (Bos taurus) (UniProt P02769); assay: bovine serum albumin binders on microarray, profiling panel, artefact control for SMM control protein annotation, biochemical, small-molecule microarray, Alexa647 label, 635/667 nm fluorescence (AID 1118); settings: BSA-A647 binding, fluorescence 635 nm, higher = more signal;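 note: score merges 667 nm emission intensity and signal-to-noise per printed compound spot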
[1] = small-molecule microarray binders of probe aXIP, primary screen, biochemical, NeuroSMM set, 635/667 nm fluorescence (AID 1119); settings: higher = more signal, called active from +8 up or from −8 down;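 note: probe is the protein aXip251-270 applied at 1 µg/mL to compound-printed slides; binding of probe to printed compounds measured as 667 nm fluorescence plus signal to noise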
[2] = small-molecule binders of probe aNOTCH3, primary screen, biochemical, small-molecule microarray, 635/667 nm fluorescence (AID 1120); settings: higher = more signal;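 note: probe is a biotin-tagged antibody raised against NOTCH3 rather than NOTCH3 protein; score merges spot fluorescence near 667 nm with spot signal to noise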
[3] = small-molecule binders of probe aNOTCH2, primary screen, biochemical, small-molecule microarray, 635/667 nm fluorescence (AID 1121); settings: higher = more signal;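 note: score merges feature fluorescence read at 667 nm with its signal to noise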
[4] = target: Carbonic anhydrase 2 (Homo sapiens) (UniProt P00918); assay: CAII small-molecule binders, profiling panel, biochemical, small-molecule microarray, Alexa647-labelled CAII (AID 1122); settings: CAII-A647 binding fluorescence, higher = more signal
[5] = COS7 lysate on small-molecule microarray, probe aHis, 635 nm (AID 1123); settings: COS7 cell lysate, fluorescence, higher = more signal;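 note: z-score combines 667nm fluorescence intensity with signal-to-noise per printed compound spot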
[6] = compound binding in COS7 lysate, probe aLAP1, primary screen, cell lysate, small-molecule microarray (AID 1124); settings: probe aLAP1, fluorescence, higher = more signal;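 note: lysate comes from COS7 cells expressing LAP1 and is applied at 0.3 µg/mL; score merges spot fluorescence near 667 nm with signal-to-noise over triplicate slides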
Sam68 (KHDRBS1) = assay: Sam68 small-molecule binders, primary screen, biochemical, small-molecule microarray, 635 nm fluorescence (AID 1125); settings: small-molecule microarray binding, higher = more signal;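 note: score merges 667 nm channel intensity with signal to noise over triplicate slides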
[7] = tested on: Chordin-like protein 2 (CHRDL2); assay: CHRDL2 small-molecule binders, primary screen, biochemical, small-molecule microarray, 635 nm fluorescence (AID 1126); settings: small-molecule microarray binding, fluorescence 635 nm; higher = more signal;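 note: printed compound slides probed with Chrdl2 protein at 4 µg/mL for 1 h at 4 C; score merges 667 nm emission intensity with signal to noise over three replicate slides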
[8] = target: Concanavalin-A (Canavalia ensiformis) (UniProt P02866); assay: ConA small-molecule binders, primary screen, artefact control for SMM control protein annotation, biochemical, small-molecule microarray, Alexa647 label, 635 nm (AID 1127); settings: ConA-A647 binding fluorescence, higher = more signal;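 note: z combines 667 nm emission intensity with signal-to-noise across three replicate slides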
[9] = anti-His antibody binders, primary screen, artefact control for SMM control protein annotation, biochemical, small-molecule microarray, 635 nm fluorescence (AID 1128); settings: anti-His Alexa647 antibody binding, higher = more signal;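 note: score merges feature fluorescence with signal-to-noise for each printed compound spot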
[10] = tested on: Human papillomavirus type 1a E7 protein (residues 1-88); assay: HPV1a E7 small-molecule binders, primary screen, biochemical, small-molecule microarray, residues 1-88, 635 nm (AID 1129); settings: small-molecule microarray binding, fluorescence 635 nm; higher = more signal
[11] = target: Focal adhesion kinase 1 (Homo sapiens) (UniProt Q05397); assay: small-molecule microarray binders of FAK, primary screen, biochemical, 635/667 nm fluorescence, BSA, DTT (AID 1130); settings: PTK2 binding, 635 nm fluorescence, higher = more signal;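 note: composite of spot emission at 667 nm and signal to noise over triplicate slides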
[12] = tested on: Fibrinogen (Alexa647-labelled); assay: fibrinogen binders on compound microarrays, profiling panel, artefact control for SMM control-protein annotation, biochemical, small-molecule microarray, 635/667 nm fluorescence (AID 1131); settings: fibrinogen-A647 binding fluorescence, higher = more signal;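 note: z-score merges 667 nm fluorescence with per-spot signal-to-noise over triplicate slides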
[13] = target: Follistatin (Homo sapiens) (UniProt P19883); assay: follistatin binders on small-molecule microarrays, primary screen, biochemical, small-molecule microarray, 635/667 nm fluorescence (AID 1132); settings: FST binding, 635 nm fluorescence, higher = more signal
[14] = target: Fibroblast growth factor 2 (Homo sapiens) (UniProt P09038); assay: FGF2 binders on small-molecule microarrays, primary screen, biochemical, small-molecule microarray, 635/667 nm fluorescence (AID 1133); settings: small-molecule microarray binding, FGF2, fluorescence 635/667; higher = more signal
[15] = mitochondrial membrane potential change in A549 cells, profiling panel, cell-based, JC-1 fluorescence, basal, 24 h, 100 nL (AID 1138); settings: higher = more signal;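 note: A549 lung adenocarcinoma cells under basal conditions with no added stimulus; test concentration not given here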
Lefty1 = Lefty1 binders on small-molecule microarrays, primary screen, biochemical, small-molecule microarray, 635/667 nm fluorescence (AID 1139); settings: small-molecule microarray binding, fluorescence 635/667; higher = more signal
[16] = tested on: wheat germ agglutinin (Triticum aestivum), Alexa647-labelled; assay: wheat germ agglutinin binders on compound microarrays, profiling panel, artefact control for SMM control-protein annotation, biochemical, small-molecule microarray, 635/667 nm fluorescence (AID 1140); settings: WGA-A647 binding, 635 nm fluorescence, higher = more signal;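 note: score merges 667 nm feature emission with signal to noise over triplicate slides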
[17] = target: Luciferin 4-monooxygenase (Photinus pyralis) (UniProt P08659); assay: firefly luciferase enzyme inhibitors, primary screen, biochemical, luminescence, purified enzyme, 2006 set (AID 1141); settings: SteadyGlo luminescence, 30 min, higher = more signal, called active from +8 up or from −8 down;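 note: cell-free assay with purified firefly luciferase at 100 ng per well in PBS; test concentration not given here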
Sequence of Luciferin 4-monooxygenase (Photinus pyralis) (P08659 whole entry, looked up): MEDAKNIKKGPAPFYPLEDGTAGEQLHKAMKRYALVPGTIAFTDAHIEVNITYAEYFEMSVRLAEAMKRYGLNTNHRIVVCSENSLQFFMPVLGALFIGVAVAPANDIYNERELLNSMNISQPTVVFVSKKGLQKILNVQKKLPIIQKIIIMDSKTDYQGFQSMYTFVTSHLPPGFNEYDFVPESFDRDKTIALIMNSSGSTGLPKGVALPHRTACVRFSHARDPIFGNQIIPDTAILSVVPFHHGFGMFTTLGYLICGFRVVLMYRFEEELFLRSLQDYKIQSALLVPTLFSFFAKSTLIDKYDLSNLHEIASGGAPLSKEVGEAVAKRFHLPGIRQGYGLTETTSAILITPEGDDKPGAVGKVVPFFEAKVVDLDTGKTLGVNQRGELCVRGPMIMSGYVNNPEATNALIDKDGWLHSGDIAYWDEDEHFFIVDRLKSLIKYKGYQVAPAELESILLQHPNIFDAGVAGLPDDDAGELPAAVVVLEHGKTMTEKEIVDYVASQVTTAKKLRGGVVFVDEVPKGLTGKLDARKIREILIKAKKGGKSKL

Sequence of Albumin (Bos taurus) (P02769 whole entry, looked up): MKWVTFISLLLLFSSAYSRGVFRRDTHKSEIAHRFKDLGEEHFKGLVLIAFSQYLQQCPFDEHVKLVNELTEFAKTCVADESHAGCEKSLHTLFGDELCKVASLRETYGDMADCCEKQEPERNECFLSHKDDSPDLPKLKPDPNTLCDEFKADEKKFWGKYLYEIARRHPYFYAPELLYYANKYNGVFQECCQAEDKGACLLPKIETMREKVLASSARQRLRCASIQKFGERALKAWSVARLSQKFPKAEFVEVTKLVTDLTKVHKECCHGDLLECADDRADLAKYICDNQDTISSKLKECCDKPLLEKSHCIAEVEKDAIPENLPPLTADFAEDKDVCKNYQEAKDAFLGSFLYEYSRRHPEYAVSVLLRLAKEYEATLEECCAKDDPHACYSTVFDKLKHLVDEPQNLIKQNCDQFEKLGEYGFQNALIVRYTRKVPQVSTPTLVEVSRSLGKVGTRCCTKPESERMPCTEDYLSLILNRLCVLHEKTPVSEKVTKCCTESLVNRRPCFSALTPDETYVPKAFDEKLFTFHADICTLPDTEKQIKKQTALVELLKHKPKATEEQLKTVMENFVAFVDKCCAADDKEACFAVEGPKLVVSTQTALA
Sequence of Follistatin (Homo sapiens) (P19883 whole entry, looked up): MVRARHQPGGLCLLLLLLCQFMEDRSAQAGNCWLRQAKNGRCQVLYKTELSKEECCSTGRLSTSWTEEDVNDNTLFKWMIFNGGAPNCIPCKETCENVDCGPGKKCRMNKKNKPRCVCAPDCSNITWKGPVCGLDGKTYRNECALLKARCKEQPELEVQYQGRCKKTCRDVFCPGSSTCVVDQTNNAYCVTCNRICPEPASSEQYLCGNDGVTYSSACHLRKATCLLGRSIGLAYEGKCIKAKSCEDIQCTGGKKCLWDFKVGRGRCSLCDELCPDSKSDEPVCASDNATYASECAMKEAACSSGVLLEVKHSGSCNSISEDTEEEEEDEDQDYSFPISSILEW
Sequence of Concanavalin-A (Canavalia ensiformis) (P02866 whole entry, looked up): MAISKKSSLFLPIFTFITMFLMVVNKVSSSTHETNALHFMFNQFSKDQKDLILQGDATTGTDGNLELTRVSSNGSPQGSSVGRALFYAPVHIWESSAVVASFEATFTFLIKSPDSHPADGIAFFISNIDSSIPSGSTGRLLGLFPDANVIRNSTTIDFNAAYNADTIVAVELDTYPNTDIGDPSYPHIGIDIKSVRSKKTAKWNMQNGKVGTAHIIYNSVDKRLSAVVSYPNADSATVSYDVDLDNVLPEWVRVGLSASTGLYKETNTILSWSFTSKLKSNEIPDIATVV
Sequence of Focal adhesion kinase 1 (Homo sapiens) (Q05397 whole entry, looked up): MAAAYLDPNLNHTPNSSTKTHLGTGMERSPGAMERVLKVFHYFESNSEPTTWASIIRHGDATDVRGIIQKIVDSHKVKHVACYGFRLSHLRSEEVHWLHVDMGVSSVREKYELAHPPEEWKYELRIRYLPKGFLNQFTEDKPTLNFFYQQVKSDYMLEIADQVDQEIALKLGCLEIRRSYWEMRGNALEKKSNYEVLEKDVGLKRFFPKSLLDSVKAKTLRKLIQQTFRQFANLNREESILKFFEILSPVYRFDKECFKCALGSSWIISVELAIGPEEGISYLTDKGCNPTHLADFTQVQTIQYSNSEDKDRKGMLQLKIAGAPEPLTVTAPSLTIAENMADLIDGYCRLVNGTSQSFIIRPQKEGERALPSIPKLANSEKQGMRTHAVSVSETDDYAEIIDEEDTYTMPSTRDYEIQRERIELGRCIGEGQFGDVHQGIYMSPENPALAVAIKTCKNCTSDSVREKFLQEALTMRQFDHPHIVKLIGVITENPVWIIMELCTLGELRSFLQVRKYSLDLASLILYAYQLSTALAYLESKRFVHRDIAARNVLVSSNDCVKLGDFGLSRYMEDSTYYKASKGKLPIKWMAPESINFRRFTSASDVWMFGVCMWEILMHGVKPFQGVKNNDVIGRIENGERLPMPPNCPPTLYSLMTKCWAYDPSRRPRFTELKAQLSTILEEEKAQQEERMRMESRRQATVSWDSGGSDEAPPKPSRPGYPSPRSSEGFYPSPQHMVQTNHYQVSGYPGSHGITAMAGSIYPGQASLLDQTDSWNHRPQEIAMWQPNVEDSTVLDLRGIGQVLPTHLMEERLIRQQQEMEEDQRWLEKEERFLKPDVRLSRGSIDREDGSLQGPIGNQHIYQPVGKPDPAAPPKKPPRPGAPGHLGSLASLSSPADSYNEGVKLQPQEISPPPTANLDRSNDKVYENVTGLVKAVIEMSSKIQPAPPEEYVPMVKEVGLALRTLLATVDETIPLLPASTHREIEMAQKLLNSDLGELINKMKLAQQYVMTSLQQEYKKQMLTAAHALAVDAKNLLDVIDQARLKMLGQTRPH
Sequence of Fibroblast growth factor 2 (Homo sapiens) (P09038 whole entry, looked up): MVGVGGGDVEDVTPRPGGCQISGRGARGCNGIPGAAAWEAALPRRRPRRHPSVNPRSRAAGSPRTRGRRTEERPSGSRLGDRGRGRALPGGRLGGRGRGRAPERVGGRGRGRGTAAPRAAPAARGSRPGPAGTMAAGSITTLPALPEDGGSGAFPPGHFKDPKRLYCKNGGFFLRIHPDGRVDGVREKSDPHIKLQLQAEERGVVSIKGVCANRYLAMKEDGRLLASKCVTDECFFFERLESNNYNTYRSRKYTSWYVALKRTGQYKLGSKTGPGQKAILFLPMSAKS

Structure (SMILES)	composite z-score (Albumin (Bos taurus))	composite Z-score [1]	composite z-score [2]	composite z-score [3]	composite z-score [4]	composite z-score [5]	composite z-score [6]	composite z-score (Sam68 (KHDRBS1))	composite z-score [7]	composite z-score [8]	composite z-score [9]	composite z-score [10]	composite z-score [11]	composite z-score [12]	composite z-score [13]	composite z-score [14]	z-score [15]	composite z-score (Lefty1)	composite z-score [16]	z-score [17]
O=C/C=C/c1ccccc1Cl	0.95	-0.02 (inactive)	-0.0259	-0.0866	0.408	0.333	0.399	-0.764	-0.768	0.0241	-0.761	-0.836	0.878	0.0503	0.0323	-0.517	0.653	-0.239	0.687	-2.21 (inactive)
C=C[C@H](OC)[C@@H](OC(=O)Nc1ccc(SC)cc1)c1ccc(OC)c(O)c1	-1.37	0.157 (inactive)	-0.403	-0.183	0.1	0.677	-0.245	0.347	-0.998	-0.473	-0.548	-0.19	-0.0802	-0.666	-0.466	-0.896	0.52	-0.541	-1.51	-2.18 (inactive)
CC(c1ccccc1)C(O)C1C=CC2C(=O)N(C)C(=O)C2N1N(c1ccccc1)c1ccccc1 (stereo not given)	0.867	0.543 (inactive)	0.207	0.0605	0.507	1.57	0.19	0.431	-0.852	-0.597	0.69	0.919	0.467	0.948	-0.19	-0.377	0.755	-0.617	1.18	-0.273 (inactive)
CO[C@@H]1COC(=O)CC=C[C@H](C)COC(=O)[C@H](Cc2ccccc2)NC(=O)CC=C[C@H]1C	-2.04	0.772 (inactive)	-0.162	-0.167	-0.155	-0.596	0.0055	0.294	1.53	-0.651	0.236	-1.13	-0.389	-0.811	0.997	1.38	1.5	1.54	-1.61	-0.964 (inactive)
CO[C@H]1COC(=O)CC=C[C@@H](C)COC(=O)[C@@H](C)NC(=O)CC=C[C@@H]1C	-1.07	2.3 (inactive)	-0.0345	-0.153	-0.681	-0.736	-0.495	0.787	1.59	-0.704	-0.505	-1.53	-1.02	-0.943	1.44	2.02	1.15	1.73	-0.673	-1.37 (inactive)
